# Assay outcomes as filed in PubChem.
# An excerpt weighted towards active compounds, which were near 2.4% of everything screened.
# TMEM16A act = TMEM16A chloride channel activators or potentiators, primary screen, cell-based, HTS | Anoctamin-1 (Mus musculus), Q8BHY3 | HEK293 TMEM16A/YFP-H148Q/I152L, iodide quench fluorescence; hits give low values | B-score at 10 µM | 0.3% of 340,000 active | AID 623877, 2012;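 active = fluorescence-ratio B-score plate-corrected deviation score at least 3 library SD below zero, with starting fluorescence score within 5 deviations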;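 note: channel opened by trigger with iodide after compound preincubation; score built on the fluorescence ratio of max minus min over baseline; more negative score means more quench and so TMEM16A activation or potentiation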
# Target sequence (Q8BHY3 whole entry, looked up): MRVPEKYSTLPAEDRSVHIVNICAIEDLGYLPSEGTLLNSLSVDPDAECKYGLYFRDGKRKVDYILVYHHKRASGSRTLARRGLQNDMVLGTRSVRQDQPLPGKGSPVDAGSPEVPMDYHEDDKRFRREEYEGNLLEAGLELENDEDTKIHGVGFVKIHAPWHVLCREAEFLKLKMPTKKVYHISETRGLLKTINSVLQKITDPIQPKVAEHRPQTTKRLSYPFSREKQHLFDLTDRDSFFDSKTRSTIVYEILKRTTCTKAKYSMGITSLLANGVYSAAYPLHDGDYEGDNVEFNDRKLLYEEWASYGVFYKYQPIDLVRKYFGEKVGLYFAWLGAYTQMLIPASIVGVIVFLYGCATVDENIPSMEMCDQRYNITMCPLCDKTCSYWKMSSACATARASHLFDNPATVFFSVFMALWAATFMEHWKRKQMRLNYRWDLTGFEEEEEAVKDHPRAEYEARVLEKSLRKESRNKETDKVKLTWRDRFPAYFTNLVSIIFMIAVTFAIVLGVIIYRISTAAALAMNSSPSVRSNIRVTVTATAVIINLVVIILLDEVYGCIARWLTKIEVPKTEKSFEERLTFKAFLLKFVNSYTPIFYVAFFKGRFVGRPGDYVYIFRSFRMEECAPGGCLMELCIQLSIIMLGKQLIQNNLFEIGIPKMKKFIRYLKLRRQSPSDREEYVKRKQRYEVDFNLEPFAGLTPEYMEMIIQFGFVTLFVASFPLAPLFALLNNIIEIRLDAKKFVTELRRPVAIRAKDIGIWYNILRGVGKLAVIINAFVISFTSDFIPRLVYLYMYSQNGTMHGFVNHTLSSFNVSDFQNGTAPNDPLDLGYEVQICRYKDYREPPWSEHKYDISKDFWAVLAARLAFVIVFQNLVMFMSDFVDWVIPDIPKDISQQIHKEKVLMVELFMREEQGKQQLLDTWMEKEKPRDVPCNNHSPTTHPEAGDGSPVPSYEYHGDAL
# CHT PAM = CHT positive allosteric modulators, primary screen, cell-based, membrane potential dye, choline EC20 | High affinity choline transporter 1 (Homo sapiens), Q9GZV3 | CHT-expressing cells; hits give high values; LV-AA mutant CHT in HEK293 cells | B-score at 10 µM | 0.49% of 310,000 active | AID 488977, 2010;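 active = initial fluorescence not abnormally high and integrated response B-score, plate-corrected, over 3 SD above library mean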
# ANO1 block = TMEM16A chloride channel inhibitors, primary screen, cell-based, HTS; Anoctamin-1 (Mus musculus), Q8BHY3; HEK293 TMEM16A/YFP iodide influx fluorescence, ionomycin; normalized B-score (activity score, 25-100; higher = stronger inhibition) at 10 µM; 1.2% of 310,000 active; AID 588511, 2011;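 active = ratio plate-corrected score three or more library SD toward inhibition, starting fluorescence score within five deviations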;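 note: score derived from kinetic fluorescence span divided by baseline fluorescence per well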
# CHT inh = inhibitors of human choline transporter CHT; AID 488975, 2010; High affinity choline transporter 1 (Homo sapiens), Q9GZV3; 0.86% of 310,000 active; B-score at 10 µM; CHT-expressing cells, membrane potential dye, choline response; hits give low values;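 active = B-score over 3 SD under the library average, and starting fluorescence ratio not unusually high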;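 note: choline stimulus applied at its EC90 after an EC20 pre-addition; B-score computed on integrated fluorescence ratio after choline addition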
# An asterisk follows results filed as active; i = inactive; nt = not tested or not shown.
SMILES,TMEM16A act,CHT PAM,ANO1 block,CHT inh
c1ccc2c(c1)CCCN2Cc1nnnn1CC1CCCO1 (stereo not given),i,i,i,i
Cc1cc(NC(=O)c2ccc(Cn3nc(C)c(Br)c3C)o2)no1,i,i,i,i
O=C(O)c1nn(Cc2nc3ccccc3o2)c(=O)c2ccccc12,-4.84*,i,i,i
O=S(=O)(c1cc(C(F)(F)F)ccc1Cl)N1CCN(c2ccccn2)CC1,i,i,i,i
COC(=O)[C@@]12CCCCN1[C@H](c1ccc(SC3CCCCC3)cc1)[C@@H]1C(=O)N(C)C(=O)[C@@H]12,-7.89*,i,i,i
Cc1nn(C)c(C(=O)Nc2c(C)nn(Cc3c(F)c(F)c(F)c(F)c3F)c2C)c1Br,i,i,i,i
COc1ccc(OCc2cccc(C(=O)NN)c2)cc1,i,i,i,i
CCN(CC)CCCNC(=O)CCC(=O)Nc1ccc2nc(N3CCCCC3)cc(C)c2c1,i,i,i,i
NC(=O)CC(NC(=O)c1ccccc1)c1ccc(N2CCN(c3ccccc3)CC2)c([N+](=O)[O-])c1 (stereo not given),i,i,i,i
CC1(c2ccc(OC(F)F)cc2)NC(=O)N(CC(=O)Nc2ccc3c(c2)OCO3)C1=O (stereo not given),-5.87*,i,i,i
Cc1ccc(-n2c(C)cc(=O)cc2C)cc1[N+](=O)[O-],i,i,i,-8.33*
COc1cc(C(=O)Nc2ccc3c(c2)nc(C)n3C)cc(OC)c1OC,i,6.48*,i,i
Cc1cc(C)cc(N(C(=O)CCC(=O)Nc2ccccn2)C(C(=O)NC(C)C)c2ccc(O)cc2)c1 (stereo not given),nt,i,i,i
Cc1ccc(S(=O)(=O)N2CCCN(c3nc4cc(C)ccc4cc3C#N)CC2)cc1,-14*,i,i,i
COc1cc(/C=C2\SC(=S)N(NC(=O)c3cccnc3)C2=O)ccc1O,i,i,i,i
CC1CC(C)CN(C(=O)CSCC(=O)Nc2nc(-c3cccs3)cs2)C1 (stereo not given),i,i,i,i
Cc1cc(F)ccc1S(=O)(=O)NCC(c1ccc2c(c1)OCO2)N1CCOCC1 (stereo not given),i,i,i,i
c1ccc(Cc2nnc(-c3ccccc3)o2)cc1,-6.78*,i,i,i
CCN(CC)c1ccc(/C=N/Nc2ccccc2)c(O)c1,i,i,i,i
COc1ccccc1C(c1nnnn1CCc1ccccc1)N1CCN(c2ccccc2)CC1 (stereo not given),i,i,i,i
Cc1cc(C)c2sc(N(CCCN(C)C)C(=O)COc3ccc(Cl)cc3)nc2c1,i,i,i,i
Cc1ccc(CN2CCCN(Cc3ccc(F)cc3Cl)S2(=O)=O)cc1,i,i,i,i
COc1ccc(C2CC(C(F)(F)F)n3nc(CO)c(Cl)c3N2)cc1OC (stereo not given),-13.7*,i,i,i
COc1ccc2c(c1)C(SCC(=O)NCCc1ccccc1)CC(C)(C)O2 (stereo not given),i,i,i,-6.43*
CC(Oc1ccccc1)C(=O)Nc1ccc(NC(=O)c2ccccc2)cc1 (stereo not given),i,i,i,i
SMILES,TMEM16A act,CHT PAM,ANO1 block,CHT inh
O=C(CSc1nncn1-c1ccccc1)Nc1cc(Cl)cc(Cl)c1,i,i,25*,i
O=S(=O)(c1ccc(SCc2ccccc2)nc1)N1CCCC1,i,nt,nt,nt
CCOC(=O)c1c(CSc2ccc(CC)cc2)oc2ccc(O)c(CN(C)C)c12,i,i,100*,i
CCOc1ccc(-c2cnc(NCc3cccc4ccccc34)n2CCOC)cc1,i,i,100*,i
CC(=O)c1ccc(S(=O)(=O)N2CCC(NC(=O)Nc3cccc(F)c3)CC2)cc1,-7.89*,i,i,i
COc1ccccc1NC(=O)Cc1nn(C)c(=O)c2ccccc12,i,i,25*,i
COCCCNc1nc(-c2ccc(Cl)cc2)nc2ccccc12,i,i,25*,i
COc1ccc(-c2nc(CS(=O)CC(=O)NCCc3ccc(C)cc3)c(C)o2)cc1OC (stereo not given),i,i,i,i
CC1CC(C)(C)N(C(=O)CSc2ccc(-c3ccc(F)cc3)nn2)c2ccccc21 (stereo not given),i,i,100*,i
Cc1cccc(C(=O)OC(C)C(=O)N2CCN(Cc3ccccc3)CC2)c1 (stereo not given),i,nt,nt,nt
CC(C)NS(=O)(=O)c1ccc(NC(=O)C2CC3C=CC2C3)cc1 (stereo not given),i,i,i,i
CC(C)n1c(O)c(/C=C2\C=NN=C2c2ccccc2)sc1=S,i,i,i,i
Cc1c(N=Nc2ccc(O)cc2)c(=O)n(-c2ccccc2)n1C,i,i,i,i
CC(=O)Nc1ccc(S(=O)(=O)NCCCCNS(=O)(=O)c2ccc(NC(C)=O)cc2)cc1,i,i,i,i
COc1ccccc1C(CCNCc1ccc(N(C)C)cc1)c1ccc(OC(C)C)cc1 (stereo not given),i,8.69*,i,i
CCOc1cc(CNCCO)cc(Br)c1OCc1ccc(Cl)cc1Cl,i,i,100*,i
Cc1ccc(C)c(/C=N/NC(=S)NCCc2ccccc2)c1,i,i,100*,i
CCOc1ccccc1CNC(=O)Cn1nc(C)c2c(C)n(-c3ccc(C)cc3)nc2c1=O,i,i,i,i
COc1ccc(-c2csc(C3=C(O)CN(C(C)C)C3=N)n2)cc1OC,i,i,i,i
CC1CCN(CCCNC(=O)c2cn(C)c3ccc(S(=O)(=O)N4CCCC4)cc3c2=O)CC1,i,6.77*,i,i
Cc1cc(C(=O)N/N=C\c2cc(C(C)(C)C)ccc2O)n[nH]1,i,i,i,i
CN(C)c1ccc(/C=C2\C(=N)N3N=C(CC(=O)N4CCCCC4)SC3=NC2=O)cc1,-5.52*,i,i,i
COc1ccc(CCNC(=O)CN2C(=O)NC3(CCOc4ccccc43)C2=O)cc1 (stereo not given),i,nt,nt,nt
Cc1cc2oc(=O)cc(C)c2cc1NC(=O)CCl,i,i,i,i
O=C(COC(=O)c1ccc(O)cc1O)Nc1ccc2c(c1)OCCO2,-27.8*,nt,nt,nt
COc1ccc(CC(=O)Nc2cccc(-c3nnc(-c4cccc(C)c4)o3)c2)cc1OC,i,i,100*,i
CCOc1ccccc1C(=O)Nc1nnc(C(C)C)s1,i,i,i,i
Cc1cc(C)nc(SCC(=O)Nc2ccnc3ccccc23)n1,i,i,i,i
O=C(CSCC(=O)N1CCCCC1)Nc1nc(-c2cccs2)cs1,i,i,25*,i
CCC1=NN(C(=O)c2ccc([N+](=O)[O-])cc2)C(O)(c2ccccc2)C1 (stereo not given),i,i,25*,i
